In PubChem BioAssay (NCI):
Compounds without any hit were thinned out: in the full panel of roughly 83,000, 20% have a hit.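 Single-concentration screen, 48 h exposure, 96-well plates. Endpoint: percent growth. Below 10 = active.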

Key:
Test in all cases: NCI-60 one-dose screen, 48 h (100 = growth as untreated, 0 = no growth, -100 = all killed)
Settings in all cases: 10 µM unless noted
SR leukemia = tested on: SR leukemia
RPMI-8226 leukemia = tested on: RPMI-8226 leukemia
OVCAR-8 ovarian = tested on: OVCAR-8 ovarian
OVCAR-5 ovarian = tested on: OVCAR-5 ovarian
SK-OV-3 ovarian = tested on: SK-OV-3 ovarian
IGROV1 ovarian = tested on: IGROV1 ovarian
OVCAR-3 ovarian = tested on: OVCAR-3 ovarian
HS 578T breast = tested on: HS 578T breast
NCI/ADR-RES ovarian = tested on: NCI/ADR-RES ovarian

Measured: growth

CC(CC(CCC(=O)O)(c1ccccc1)c1ccccc1)N(C)C (configuration not stated)
inactive: SR leukemia 98.6% | RPMI-8226 leukemia 109% | OVCAR-8 ovarian 94.4% | OVCAR-5 ovarian 98.4% | SK-OV-3 ovarian 97.6% | IGROV1 ovarian 107% | OVCAR-3 ovarian 67.3% | HS 578T breast 106% | NCI/ADR-RES ovarian 108%

COc1cccc(C(=O)O)c1OC
inactive: SR leukemia 101% | RPMI-8226 leukemia 101% | OVCAR-8 ovarian 101% | OVCAR-5 ovarian 85.9% | SK-OV-3 ovarian 91.6% | IGROV1 ovarian 99.4% | HS 578T breast 88.9% | NCI/ADR-RES ovarian 99.4%

C=CCNC(=S)N/C=C(/C(=O)c1ccccc1)c1ccccc1
inactive: SR leukemia 95.4% | RPMI-8226 leukemia 101% | OVCAR-8 ovarian 117% | OVCAR-5 ovarian 97.7% | SK-OV-3 ovarian 110% | IGROV1 ovarian 106% | OVCAR-3 ovarian 112% | HS 578T breast 103% | NCI/ADR-RES ovarian 104%

CC1CCC(C(C)(C)[N+](C)(C)C)CC1 (configuration not stated)
inactive: SR leukemia 94% | RPMI-8226 leukemia 102% | OVCAR-8 ovarian 100% | OVCAR-5 ovarian 104% | SK-OV-3 ovarian 102% | IGROV1 ovarian 115% | OVCAR-3 ovarian 107% | HS 578T breast 100% | NCI/ADR-RES ovarian 107%

CC1CC(C)S(=O)(=O)C1 (configuration not stated)
inactive: SR leukemia 97.9% | RPMI-8226 leukemia 109% | OVCAR-8 ovarian 92% | OVCAR-5 ovarian 108% | SK-OV-3 ovarian 120% | IGROV1 ovarian 118% | OVCAR-3 ovarian 111% | HS 578T breast 125% | NCI/ADR-RES ovarian 111%

O=S(=O)(O)C(C(I)I)S(=O)(=O)O
inactive: SR leukemia 101% | RPMI-8226 leukemia 114% | OVCAR-8 ovarian 101% | OVCAR-5 ovarian 114% | SK-OV-3 ovarian 106% | IGROV1 ovarian 114% | OVCAR-3 ovarian 105% | HS 578T breast 93.7% | NCI/ADR-RES ovarian 113%

CCOC(=O)Nc1nccs1
inactive: SR leukemia 110% | RPMI-8226 leukemia 100% | OVCAR-8 ovarian 104% | OVCAR-5 ovarian 110% | SK-OV-3 ovarian 99.9% | IGROV1 ovarian 97.2% | OVCAR-3 ovarian 109% | HS 578T breast 98.7% | NCI/ADR-RES ovarian 112%

Cc1cc(C(=O)c2ccccc2)cc(C)c1O
inactive: SR leukemia 55.6% | RPMI-8226 leukemia 81.2% | OVCAR-8 ovarian 101% | OVCAR-5 ovarian 99.5% | SK-OV-3 ovarian 101% | IGROV1 ovarian 103% | OVCAR-3 ovarian 109% | NCI/ADR-RES ovarian 104%

Nc1ccc2c(c1)Cc1cc(N)c(N)cc1-2
inactive: SR leukemia 82.2% | RPMI-8226 leukemia 101% | OVCAR-8 ovarian 96.7% | OVCAR-5 ovarian 107% | SK-OV-3 ovarian 93.7% | IGROV1 ovarian 97.9% | OVCAR-3 ovarian 112% | HS 578T breast 106% | NCI/ADR-RES ovarian 101%

Oc1ccc(CCC2CCNc3ccccc32)cc1 (configuration not stated)
inactive: SR leukemia 75.7% | RPMI-8226 leukemia 45.2% | OVCAR-8 ovarian 73.4% | OVCAR-5 ovarian 97.9% | SK-OV-3 ovarian 73.1% | IGROV1 ovarian 91.1% | OVCAR-3 ovarian 84.1% | HS 578T breast 91.8% | NCI/ADR-RES ovarian 74.7%

Cc1ccc(C)c(CN(C)C)c1O
inactive: SR leukemia 118% | RPMI-8226 leukemia 121% | OVCAR-8 ovarian 98.2% | OVCAR-5 ovarian 102% | SK-OV-3 ovarian 107% | IGROV1 ovarian 110% | OVCAR-3 ovarian 113% | HS 578T breast 105% | NCI/ADR-RES ovarian 99.3%

c1cc(CNCCNCc2ccncc2)ccn1
inactive: SR leukemia 130% | RPMI-8226 leukemia 97.1% | OVCAR-8 ovarian 97% | OVCAR-5 ovarian 115% | SK-OV-3 ovarian 104% | IGROV1 ovarian 113% | OVCAR-3 ovarian 118% | HS 578T breast 113% | NCI/ADR-RES ovarian 108%

CC(=O)/C(C)=N\OC(=O)Nc1ccccc1
inactive: SR leukemia 106% | RPMI-8226 leukemia 102% | OVCAR-8 ovarian 106% | OVCAR-5 ovarian 93.1% | SK-OV-3 ovarian 90.3% | IGROV1 ovarian 103% | OVCAR-3 ovarian 104% | HS 578T breast 107% | NCI/ADR-RES ovarian 101%

CCN(CC)CCCC(C)NC(=S)N/N=C(\C)c1ccccn1 (configuration not stated)
inactive: SR leukemia 17.7% | RPMI-8226 leukemia 58.9% | OVCAR-8 ovarian 36.1% | OVCAR-5 ovarian 55.1% | SK-OV-3 ovarian 52.3% | IGROV1 ovarian 32.3% | OVCAR-3 ovarian 51% | HS 578T breast 92.6% | NCI/ADR-RES ovarian 93.7%

Cc1ccc(C)c2c1CCC2=O
inactive: SR leukemia 132% | RPMI-8226 leukemia 84.1% | OVCAR-8 ovarian 104% | OVCAR-5 ovarian 95.8% | SK-OV-3 ovarian 121% | IGROV1 ovarian 117% | HS 578T breast 92.6% | NCI/ADR-RES ovarian 101%
